Experimental data reported in PubChem BioAssay (NCATS).
Inconclusive results are not listed. Unless noted, the call rests on the fitted dose curve; in most records, active means well fitted curve in either direction with a large enough effect (not every such curve was filed as active); inconclusive means small, poorly fitted or top-dose-only effect, or another doubt; inactive means flat fitted curve, though single readings scatter.

Columns and labels:
[1] = AP1 Signaling Pathway (AID 357); settings: ME-180 AP-1-bla reporter, EGF-induced, beta-lactamase ratio, 5 h; at 17.2 µM (top of the series) unless noted; further: on the % scale 0 is the no-effect control and ±100 the full control effect
How it was run: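 Modulation of EGF-driven AP-1 transcription was assessed with a beta-lactamase reporter in ME-180 cells. Compound and EC50 EGF were co-incubated 5 hours at 37 °C before 2.5-hour CCF4 loading at room temperature and dual-emission reading.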

[2] = NFAT Signaling Pathway (AID 444); settings: Jurkat NFAT-bla M1, carbachol, beta-lactamase ratio, 5 h; at 17.2 µM (top of the series) unless noted;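 further: carbachol stimulus at about its EC50 of 1 µM final; on the % scale 0 is the no-effect control and ±100 the full control effect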
How it was run: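 Jurkat cells carrying an NFAT-driven β-lactamase reporter and co-transfected muscarinic M1 receptor were treated with compound plus carbachol (1 uM final, an EC50 level) for 5 h at 37 °C. CCF4 loading followed for 1 h at RT; 460/530 nm ratio gave %activity.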

[3] = Stat Signaling Pathway (AID 446); settings: ME-180 SIE beta-lactamase reporter, IL-6 stimulated, 5 h; at 17.2 µM (top of the series) unless noted;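 further: ME-180 cervical cancer cells given 40 pM IL-6 alongside compound; SIE-controlled beta-lactamase reporter measured as 460/530 nm FRET emission ratio; on the % scale 0 is the no-effect control and ±100 the full control effect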
How it was run: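 ME-180 SIE-bla cells; overnight plating; cpd + IL-6 40 pM, 5 h, 37 C; LiveBLAzer 2.5 h RT; 460/530 nm emission ratio. Normalized to 300 pM IL-6 and 125 nM JAK inhibitor controls.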

[4] = biological target: Glucocorticoid receptor (Homo sapiens) (UniProt P04150); experiment: GR-GFP Redistribution (AID 450;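 active means compounds whose dose series gives a full or clear partial fitted curve of increased nuclear translocation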; further: potency means the concentration at half of the fitted maximal effect)
Glucocorticoid receptor (Homo sapiens), sequence (P04150 whole entry, looked up): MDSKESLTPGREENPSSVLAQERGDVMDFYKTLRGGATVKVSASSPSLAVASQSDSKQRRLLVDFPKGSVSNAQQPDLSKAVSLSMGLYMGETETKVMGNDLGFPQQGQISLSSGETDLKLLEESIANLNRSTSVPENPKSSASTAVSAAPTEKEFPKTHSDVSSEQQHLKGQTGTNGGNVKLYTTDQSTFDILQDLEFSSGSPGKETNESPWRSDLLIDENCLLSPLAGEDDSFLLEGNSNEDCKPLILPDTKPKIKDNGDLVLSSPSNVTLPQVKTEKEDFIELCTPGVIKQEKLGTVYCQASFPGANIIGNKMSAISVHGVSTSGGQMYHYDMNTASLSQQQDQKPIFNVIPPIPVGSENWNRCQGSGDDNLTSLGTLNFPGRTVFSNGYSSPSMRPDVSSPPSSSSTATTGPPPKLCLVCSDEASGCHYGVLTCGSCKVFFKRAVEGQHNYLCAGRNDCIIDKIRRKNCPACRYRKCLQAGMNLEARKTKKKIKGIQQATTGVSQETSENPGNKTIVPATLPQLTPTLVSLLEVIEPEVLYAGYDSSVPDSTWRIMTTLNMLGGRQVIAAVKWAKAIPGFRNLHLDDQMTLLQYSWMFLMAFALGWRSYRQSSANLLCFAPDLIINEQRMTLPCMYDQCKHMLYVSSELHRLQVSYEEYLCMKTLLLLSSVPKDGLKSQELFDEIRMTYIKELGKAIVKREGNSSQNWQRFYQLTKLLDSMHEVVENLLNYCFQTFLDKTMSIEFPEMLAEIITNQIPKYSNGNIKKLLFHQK

COc1ccc(OCC(O)CN2C(=O)NC(C)(C)C2=O)cc1 (stereo not given)
inactive: activity change, negative = inhibition [1] -11.2% | activity change, negative = inhibition [2] 0.93% | activity, negative = inhibition [3] 9.74% | Potency [4] > 20.6 µM

CC/C(=N\O)c1ccc(OC)c(OC)c1
inactive: activity change, negative = inhibition [1] 4.83% | activity change, negative = inhibition [2] 2.19% | activity, negative = inhibition [3] 3.07% | Potency [4] > 20.6 µM

Cc1ccc(N2C(=O)C3ON(c4ccccc4)C(c4ccncc4)C3C2=O)c(C)c1 (stereo not given)
inactive: activity change, negative = inhibition [1] 4.43% | activity change, negative = inhibition [2] 26.3% | activity, negative = inhibition [3] 0.652% | Potency [4] > 20.6 µM

O=C(NCc1ccco1)c1cnn2c1NC(c1ccccc1)CC2C(F)(F)F (stereo not given)
inactive: activity change, negative = inhibition [1] -8.13% | activity change, negative = inhibition [2] -2.99% | activity, negative = inhibition [3] -6.74% | Potency [4] > 20.6 µM

COc1ccc(CSc2nnc(C)n2N)cc1Br
inactive: activity change, negative = inhibition [1] -1.02% | activity change, negative = inhibition [2] -3.73% | activity, negative = inhibition [3] 8.37% | Potency [4] > 20.6 µM

Cc1cc2c(C)nc(Cc3ccccc3)nc2o1
inactive: activity change, negative = inhibition [1] -3.87% | activity change, negative = inhibition [2] -3.38% | activity, negative = inhibition [3] 5.35% | Potency [4] > 20.6 µM

CC(NC(=O)c1ccc(=O)oc1)c1ccccc1 (stereo not given)
inactive: activity change, negative = inhibition [1] 8.92% | activity change, negative = inhibition [2] 0.391% | activity, negative = inhibition [3] 6.96% | Potency [4] > 20.6 µM

C=CCn1c(SCC(=O)c2ccccc2)nnc1-c1ccc2c(c1)OCO2
inactive: activity change, negative = inhibition [1] -7.81% | activity change, negative = inhibition [2] 16.5% | activity, negative = inhibition [3] -9.25% | Potency [4] > 20.6 µM

CC1CN(C2CCN(S(=O)(=O)Cc3ccccc3)CC2)CC(C)O1 (stereo not given)
inactive: activity change, negative = inhibition [1] 3.47% | activity change, negative = inhibition [2] -2.24% | activity, negative = inhibition [3] 5.06% | Potency [4] > 20.6 µM

CSC1=C(C#N)C(C)CC(=O)N1 (stereo not given)
inactive: activity change, negative = inhibition [1] 3.08% | activity change, negative = inhibition [2] -0.632% | activity, negative = inhibition [3] 3.87% | Potency [4] > 20.6 µM

CC1(C)NC(=O)N(CC(O)Cn2nnc3ccccc32)C1=O (stereo not given)
inactive: activity change, negative = inhibition [1] 5.85% | activity change, negative = inhibition [2] 8.84% | activity, negative = inhibition [3] 6.79% | Potency [4] > 20.6 µM

COc1cc(/C=N/n2nnnc2N)ccc1O
inactive: activity change, negative = inhibition [1] -2.54% | activity change, negative = inhibition [2] -23.8% | activity, negative = inhibition [3] -1.69% | Potency [4] > 20.6 µM

CC(=O)/C=C(\C)NCCNc1c(F)c(F)c(CO)c(F)c1F
inactive: activity change, negative = inhibition [1] -4.08% | activity change, negative = inhibition [2] 1.05% | activity, negative = inhibition [3] -2.87% | Potency [4] > 20.6 µM

CC1(C)Cc2nc(NCCN3CCOCC3)c(C#N)cc2CO1
inactive: activity change, negative = inhibition [1] 7.57% | activity change, negative = inhibition [2] 7.63% | activity, negative = inhibition [3] 11% | Potency [4] > 20.6 µM

OC(CNCCCN1CCCCC1)COc1ccccc1 (stereo not given)
inactive: activity change, negative = inhibition [1] -10.5% | activity change, negative = inhibition [2] -28.5% | activity, negative = inhibition [3] 9.93% | Potency [4] > 20.6 µM

CCN(CC)CCN1C(=O)C(=O)/C(=C(/O)c2ccc(C)cc2)C1c1cccnc1 (stereo not given)
inactive: activity change, negative = inhibition [1] 4.64% | activity change, negative = inhibition [2] -5.95% | activity, negative = inhibition [3] 7.25% | Potency [4] > 20.6 µM

CCCOC(=O)C1[C@H]2C(=O)N(Cc3ccco3)C[C@]23C=C[C@H]1O3 (stereo not given in full)
inactive: activity change, negative = inhibition [1] 0.485% | activity change, negative = inhibition [2] 2.35% | activity, negative = inhibition [3] 4.93% | Potency [4] > 20.6 µM

COc1ccc2[nH]c(C)c(C(=O)CN3CCc4cc(OC)c(OC)cc4C3)c2c1
inactive: activity change, negative = inhibition [1] -11.9% | activity change, negative = inhibition [2] 1.37% | activity, negative = inhibition [3] 4.19% | Potency [4] > 20.6 µM

CNC(=O)CCn1nc(-c2ccccc2)c2ccccc2c1=O
inactive: activity change, negative = inhibition [1] 5.34% | activity change, negative = inhibition [2] -2.43% | activity, negative = inhibition [3] 1.15% | Potency [4] > 20.6 µM

CCOC(=O)C(CC(=O)O)N1CCCCC1 (stereo not given)
inactive: activity change, negative = inhibition [1] 4.69% | activity change, negative = inhibition [2] 10.9% | activity, negative = inhibition [3] 3.36% | Potency [4] > 20.6 µM

Nc1nc(NC(=O)c2cccs2)nn1-c1ccccc1
inactive: activity change, negative = inhibition [1] 4.21% | activity change, negative = inhibition [2] 7.64% | activity, negative = inhibition [3] -0.835% | Potency [4] > 20.6 µM

COc1ccccc1N1CCN(CCOc2c(OC)cccc2OC)CC1
inactive: activity change, negative = inhibition [1] 12.4% | activity change, negative = inhibition [2] 12.8% | activity, negative = inhibition [3] 2.04% | Potency [4] > 20.6 µM

COc1ccccc1N1CCN(C(=O)c2c(C)cc(=O)oc2C)CC1
inactive: activity change, negative = inhibition [1] 10.3% | activity change, negative = inhibition [2] -1.71% | activity, negative = inhibition [3] 6.24% | Potency [4] > 20.6 µM

O=C1CCC(=O)N1c1nc2nc(-c3ccccc3)cc(-c3ccccc3)n2n1
inactive: activity change, negative = inhibition [1] -12.9% | activity change, negative = inhibition [2] 6.64% | activity, negative = inhibition [3] -1.33% | Potency [4] > 20.6 µM

O=C1CCC(=O)N1c1nc2n(n1)C(c1ccccc1)C=C(c1ccc(Br)cc1)N2 (stereo not given)
inactive: activity change, negative = inhibition [1] -22.1% | activity change, negative = inhibition [2] 3.81% | activity, negative = inhibition [3] -13.7% | Potency [4] > 20.6 µM
